# Measured values from PubChem BioAssay (NCATS).
# Where “and” joins values, the source holds several entries; their conditions need not be identical. Equal values may be shown once. Inconclusive results are not listed. Where a call stands in place of a potency, no number is given. A structure can be active in one record and inactive in another. Calls of active or inactive are those of the source. Unless noted, the call rests on the fitted dose curve; in most records, active means well fitted curve in the direction sought with a large enough effect; inconclusive means small, poorly fitted or top-dose-only effect, or another doubt; inactive means no such curve, though single readings can be large; an effect the other way counts as inactive or inconclusive.
# Tests used:
# [1] = NS1 protein of Zika virus - qHTS assay to identify small molecule inhibitors in human HEK 293 cells (AID 1347053); further: nearly all actives have a fitted effect of over 55% in size; further: potency means the concentration at half of the fitted maximal effect
# How it was run: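 Compound-treated (1 h pre-infection) HEK 293 cells infected with ZIKV MR766, MOI = 0.5; after 24 h at 37 C, NS1 read by TR-FRET; data normalized to uninfected and infected controls.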
# [2] = target: T1, Tyrosine-protein phosphatase non-receptor type substrate 1 (Homo sapiens) + Leukocyte surface antigen CD47 (Homo sapiens) (UniProt P78324+Q08722); assay: CD47-SIRPalpha protein protein interaction - LANCE assay qHTS validation (AID 1347057; active means well fitted curve in the direction sought with a large enough effect in the signal ratio, with a control signal flat, not every such curve was filed as active; the % refers to the signal ratio; further: series mostly up to about 38 µM)
# T1 sequence (P78324 whole entry, looked up, the tested form may be a part): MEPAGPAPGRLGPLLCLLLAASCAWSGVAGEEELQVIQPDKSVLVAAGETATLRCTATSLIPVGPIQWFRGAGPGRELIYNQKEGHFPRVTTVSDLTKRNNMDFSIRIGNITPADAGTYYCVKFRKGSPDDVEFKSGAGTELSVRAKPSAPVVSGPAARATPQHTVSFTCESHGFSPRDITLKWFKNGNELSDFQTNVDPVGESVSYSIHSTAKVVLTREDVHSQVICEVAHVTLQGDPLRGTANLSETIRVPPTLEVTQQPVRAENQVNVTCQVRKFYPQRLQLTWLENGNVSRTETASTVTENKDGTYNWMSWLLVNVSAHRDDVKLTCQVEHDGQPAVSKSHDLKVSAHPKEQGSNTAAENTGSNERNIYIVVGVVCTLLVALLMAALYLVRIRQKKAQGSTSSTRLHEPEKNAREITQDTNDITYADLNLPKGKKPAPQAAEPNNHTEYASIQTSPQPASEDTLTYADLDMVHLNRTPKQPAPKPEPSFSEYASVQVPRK
# T1 sequence (Q08722 whole entry, looked up, the tested form may be a part): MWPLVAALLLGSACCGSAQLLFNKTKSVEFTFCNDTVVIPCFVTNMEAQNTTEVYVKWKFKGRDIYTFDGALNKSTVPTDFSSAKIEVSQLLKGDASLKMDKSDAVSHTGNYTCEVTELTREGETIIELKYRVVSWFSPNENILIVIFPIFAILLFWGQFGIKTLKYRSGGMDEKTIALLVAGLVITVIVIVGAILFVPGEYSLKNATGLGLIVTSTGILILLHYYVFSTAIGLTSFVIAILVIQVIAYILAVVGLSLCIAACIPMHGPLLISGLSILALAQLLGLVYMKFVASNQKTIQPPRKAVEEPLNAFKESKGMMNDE
# How it was run: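 Inhibition of soluble CD47/SIRPalpha ectodomain association by titrated compounds, measured as 665/615 nm time-resolved FRET ratio after sequential 30 min room-temperature incubations.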
# [3] = target: T1, Tyrosine-protein phosphatase non-receptor type substrate 1 (Homo sapiens) + Leukocyte surface antigen CD47 (Homo sapiens); assay: CD47-SIRPalpha protein protein interaction - Alpha assay qHTS validation (AID 1347059);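 further: bead proximity luminescence from CD47 binding SIRPalpha after compound preincubation with SIRPalpha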; further: potency means the concentration at half of the fitted maximal effect
# How it was run: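 AlphaScreen signal between CD47-His (12.5 nM) and biotin-SIRPalpha (25 nM) soluble extracellular domains, bead-captured via Ni-NTA and streptavidin. Compounds, in 7-point titrations, met SIRPalpha 30 min before CD47; PBS pH 7.4 with 0.05% IGEPAL.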
# [4] = target: Parathyroid hormone/parathyroid hormone-related peptide receptor (Homo sapiens) (UniProt Q03431); assay: qHTS for PTHR1 Agonists: Optimization Screen against the NCGC LOPAC library (AID 1347079);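 further: GloSensor cAMP luminescence in HEK-293 GP2 cells expressing human PTHR1 with IBMX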
# Sequence of Parathyroid hormone/parathyroid hormone-related peptide receptor (Homo sapiens) (Q03431 whole entry, looked up): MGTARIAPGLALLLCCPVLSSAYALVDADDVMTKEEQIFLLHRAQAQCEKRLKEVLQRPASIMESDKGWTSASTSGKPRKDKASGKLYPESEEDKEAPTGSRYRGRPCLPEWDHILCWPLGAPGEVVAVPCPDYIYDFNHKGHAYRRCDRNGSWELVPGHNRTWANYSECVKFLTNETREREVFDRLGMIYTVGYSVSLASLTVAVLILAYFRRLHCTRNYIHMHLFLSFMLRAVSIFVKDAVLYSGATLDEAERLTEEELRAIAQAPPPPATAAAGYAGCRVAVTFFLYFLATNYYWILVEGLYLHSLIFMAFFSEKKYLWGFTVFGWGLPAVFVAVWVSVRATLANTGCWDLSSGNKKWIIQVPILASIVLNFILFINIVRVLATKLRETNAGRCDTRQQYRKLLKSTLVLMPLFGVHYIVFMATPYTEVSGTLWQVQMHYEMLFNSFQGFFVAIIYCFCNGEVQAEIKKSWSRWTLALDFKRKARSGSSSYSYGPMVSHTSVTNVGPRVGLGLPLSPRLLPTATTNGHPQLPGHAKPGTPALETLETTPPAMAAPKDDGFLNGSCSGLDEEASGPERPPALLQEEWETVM
# How it was run: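 Signal increase flags agonism. GP2 cells, derived from HEK-293, express human PTHR1 and a GloSensor cAMP construct.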
# [5] = qHTS of pediatric cancer cell lines to identify multiple opportunities for drug repurposing: Primary screen for TC32 cells (AID 1347089); further: nearly all actives have a fitted effect of over 60% in size; further: potency means the concentration at half of the fitted maximal effect
# How it was run: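 In the primary qHTS, MIPE compounds were tested at 11 concentrations (0.78 nM to 46 µM) and NPC compounds at 8 (0.59 nM to 46 µM) on TC32 cells for 48 h. CellTiter-Glo luminescence gave viability.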
# [6] = qHTS of pediatric cancer cell lines to identify multiple opportunities for drug repurposing: Primary screen for SJ-GBM2 cells (AID 1347091); further: potency means the concentration at half of the fitted maximal effect
# How it was run: (§1)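 Cell viability, CellTiter-Glo luminescence; 500-1,000 cells/well, 8- or 11-point titration, 48 h compound exposure at 37 degrees C, 5% CO2. Controls: DMSO neutral, bortezomib 2.3 µM final as positive.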
# [7] = qHTS of pediatric cancer cell lines to identify multiple opportunities for drug repurposing: Primary screen for A673 cells (AID 1347092); further: nearly all actives have a fitted effect of over 45% in size; further: potency means the concentration at half of the fitted maximal effect
# How it was run: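 48 h compound exposure, A673, 500-1,000 cells/well, 37 degrees C/5% CO2. MIPE: 11-point, 0.78 nM-46 µM; NPC: 8-point, 0.59 nM-46 µM (final). Readout CellTiter-Glo luminescence after 15 min RT.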
# [8] = qHTS of pediatric cancer cell lines to identify multiple opportunities for drug repurposing: Primary screen for SK-N-MC cells (AID 1347093); further: potency means the concentration at half of the fitted maximal effect
# How it was run: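 Metabolically active cells were quantified by ATP-dependent luminescence (CellTiter-Glo, 15 min at room temperature) following 48 h treatment. Cells had been plated at 500-1,000 per well and settled for 5 h beforehand.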
# [9] = qHTS of pediatric cancer cell lines to identify multiple opportunities for drug repurposing: Primary screen for BT-37 cells (AID 1347094); further: potency means the concentration at half of the fitted maximal effect
# How it was run: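 Readout: CellTiter-Glo luminescence, 48 h treatment. Controls DMSO (neutral) and bortezomib 2.3 µM final (positive). Potency and efficacy taken from primary-screen concentration-response curves.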
# [10] = qHTS of pediatric cancer cell lines to identify multiple opportunities for drug repurposing: Primary screen for DAOY cells (AID 1347090); further: nearly all actives have a fitted effect of over 55% in size; further: potency means the concentration at half of the fitted maximal effect
# How it was run: as §1
SMILES,Potency [1],outcome [2],Potency [3],outcome [4],Potency [5],Potency [6],Potency [7],Potency [8],Potency [9],Potency [10]
COc1ccccc1N1CCN(CCN(C(=O)C2CCCCC2)c2ccccn2)CC1,inactive,inactive,inactive,inactive,inactive,inactive,inactive,inactive,inactive,–
Cc1c(OCC(F)(F)F)ccnc1CS(=O)c1nc2ccccc2[nH]1 (stereo not drawn),inactive,inactive,inactive,inactive,inactive,inactive,inactive,–,inactive,inactive
O=C(CCc1ccc(O)cc1)c1c(O)cc(O)cc1O,inactive,inactive,inactive,inactive,inactive,–,–,0.118 µM (active),–,118 nM (active)
O=c1c(O)c(-c2cc(O)c(O)c(O)c2)oc2cc(O)cc(O)c12,inactive,inactive,inactive,inactive,inactive,inactive,–,–,–,inactive
Clc1ccc(C(Cn2ccnc2)OCc2c(Cl)cccc2Cl)c(Cl)c1 (stereo not drawn),inactive and 14.8 µM (active),–,–,–,inactive,inactive,21.1 µM (active) and 18.7 µM (active),–,–,inactive
Clc1ccc2c(N3CCN(CCCN4CCN(c5ccnc6cc(Cl)ccc56)CC4)CC3)ccnc2c1,inactive,inactive,inactive,–,inactive,inactive,inactive,–,inactive,inactive
Cc1cccc(C#Cc2ccccc2)n1,inactive,inactive,inactive,inactive,–,inactive,inactive,–,inactive,inactive
CN1CCC(=C2c3ccccc3CCc3sccc32)CC1,inactive,–,–,–,inactive,inactive,–,–,–,inactive
Cc1cc(O)c2c(c1)C(=O)c1cc(O)cc(O)c1C2=O,inactive,inactive,inactive,inactive,inactive,inactive,inactive,–,inactive,–
Cc1cc(Cl)ccc1OCCCC(=O)NO,inactive,inactive,inactive,–,–,–,2.96 µM (active),2.09 µM (active),–,9350 nM (active)
COc1cc2nc(N3CCN(C(=O)C4CCCO4)CC3)nc(N)c2cc1OC (stereo not drawn),inactive,–,–,inactive,–,inactive,–,–,–,inactive
CCCCCCCCOc1ccccc1C(=O)Nc1ccc(C(=O)OCC[N+](C)(CC)CC)cc1,inactive,–,–,–,inactive,–,–,–,–,–
CC1(C)NC(=O)N(c2ccc([N+](=O)[O-])c(C(F)(F)F)c2)C1=O,inactive,inactive,inactive,inactive,inactive,inactive,inactive,inactive,inactive,inactive
O=c1c(O)c(-c2ccc(O)cc2O)oc2cc(O)cc(O)c12,inactive,–,1850 nM (active),inactive,inactive,inactive,inactive,–,inactive,inactive
Cc1nc(Nc2ncc(C(=O)Nc3c(C)cccc3Cl)s2)cc(N2CCN(CCO)CC2)n1,inactive,–,–,–,inactive,18.7 µM (active) and 15 µM (active),3.72 µM (active) and 3.35 µM (active),–,–,23.5 µM (active) and 8.41 µM (active)
COc1cc2c(cc1OC)C1CC(=O)C(CC(C)C)CN1CC2 (stereo not drawn),inactive,inactive,inactive,inactive,–,inactive,inactive,inactive,inactive,inactive
O=c1cc(N2CCOCC2)oc2c(-c3ccccc3)cccc12,inactive,inactive,inactive,inactive,–,16.6 µM (active),–,9.35 µM (active),–,–
O=C1c2ccccc2-c2n[nH]c3cccc1c23,inactive,–,inactive,inactive,inactive,inactive,1.87 µM (active),2.64 µM (active),3430 nM (active),–
CC1=C(C(=O)O)N2C(=O)[C@@H](NC(=O)[C@H](N)C3=CCC=CC3)[C@H]2SC1,inactive,–,–,–,inactive,inactive,inactive,inactive,inactive,inactive
Cc1cc2c(s1)Nc1ccccc1N=C2N1CCN(C)CC1,inactive,–,–,–,inactive,inactive,inactive,inactive,inactive,inactive
Nc1ncn([C@H]2C[C@H](O)[C@@H](CO)O2)c(=O)n1,inactive,–,–,–,inactive,inactive,inactive,inactive,inactive,inactive
CCc1nc(N)nc(N)c1-c1ccc(Cl)cc1,9350 nM (active),–,–,–,3.74 µM (active) and 11.7 µM (active),2.66 µM (active) and 4.18 µM (active),10.6 µM (active) and 14.8 µM (active),668 nM (active) and 1.18 µM (active),6920 nM (active),5.31 µM (active) and 18.7 µM (active)
COCCCOc1ccnc(CS(=O)c2nc3ccccc3[nH]2)c1C (stereo not drawn),inactive,–,–,–,inactive,inactive,inactive,inactive,inactive,inactive
